# According to the antibiotic and cytotoxicity screens of Wong et al. (2023):
# In all, about 39,000 compounds went through this assay and about 3,300 (8.5%) were called active. The full list was thinned out, with actives kept by preference.
# Test system: HepG2
# Test: cytotoxicity call (relative viability < 0.9)
# Conditions: 10 µM
row,SMILES,cytotoxicity call
1,Cc1cc(CN)cc(C)c1NC(=O)c1ccc(-c2cc(Cl)ccc2Cl)o1,active
2,C[C@@H]1CN([C@H](C)CO)C(=O)c2cc(NC(=O)Nc3ccc4c(c3)OCO4)ccc2O[C@@H](C)CCCCO[C@@H]1CN(C)S(=O)(=O)c1ccc(F)cc1,inactive
3,C[C@@H]1CN([C@H](C)CO)C(=O)Cc2cc(NS(=O)(=O)c3cn(C)cn3)ccc2O[C@@H]1CN(C)CC1CC1,inactive
4,O=C(O)c1ccccn1,inactive
5,COc1ccc(S(=O)(=O)Nc2ccc3c(c2)C(=O)N([C@@H](C)CO)C[C@@H](C)[C@@H](CN(C)Cc2ccc(C(F)(F)F)cc2)OCCCC[C@@H](C)O3)cc1,active
6,C[C@H]1CCCCO[C@@H](CN(C)C(=O)Nc2ccc(C(F)(F)F)cc2)[C@@H](C)CN([C@@H](C)CO)C(=O)c2cc(NC(=O)Nc3ccc(F)cc3)ccc2O1,inactive
7,OCC(O)C(O)CO (stereo not given),inactive
8,COc1ccc(NC(=O)Nc2ccc3c(c2)C(=O)N([C@H](C)CO)C[C@H](C)[C@H](CN(C)CC2CCCCC2)OCCCC[C@H](C)O3)cc1,inactive
9,COCc1cn(CC[C@H]2CC[C@@H](NC(=O)CCN3CCCCC3)[C@H](CO)O2)nn1,inactive
10,O=C(O)CN(CCc1ccccc1)CC(=O)O,inactive
11,C=CC[C@@H](CC(=O)N(CCO)Cc1ccccc1)C(=O)N[C@@H](COC(=O)[C@@H](CC=C)Cc1ccc(F)cc1)Cc1c[nH]c2ccccc12,inactive
12,C[C@@H]1CN([C@@H](C)CO)C(=O)c2cc(NC(=O)Nc3ccc(C(F)(F)F)cc3)ccc2O[C@@H]1CN(C)Cc1ccc(C(=O)O)cc1,inactive
13,COc1ccc(S(=O)(=O)N(C)C[C@H]2OCCCC[C@H](C)Oc3ccc(NS(=O)(=O)c4ccc(Cl)cc4)cc3C(=O)N([C@@H](C)CO)C[C@H]2C)cc1,inactive
14,CC(=O)Oc1ccccc1C(=O)Nc1ccccc1,inactive
15,C[C@@H]1CN([C@@H](C)CO)C(=O)Cc2cc(NC(=O)Nc3ccccc3)ccc2O[C@@H]1CN(C)Cc1ccc(-c2ccccc2)cc1,inactive
16,CC(C)NC(=O)Nc1ccc2c(c1)C(=O)N([C@H](C)CO)C[C@@H](C)[C@H](CN(C)Cc1ccccc1)OCCCC[C@@H](C)O2,inactive
17,CCCCc1oc2ccccc2c1C(=O)c1cc(I)c(OCCN(CC)CC)c(I)c1.Cl,active
18,COCCNCc1ccc(-c2cc3nccc(Oc4ccc(NC(=S)NC(=O)Cc5ccc(F)cc5)cc4F)c3s2)nc1,active
19,C[C@@H]1CN([C@@H](C)CO)C(=O)c2cccc(NC(=O)NC3CCCCC3)c2O[C@@H]1CN(C)Cc1ccc(Cl)c(Cl)c1,inactive
20,O=C(O)Cc1ccc(CO)cc1,inactive

row,SMILES,cytotoxicity call
1,C[C@@H]1CN([C@H](C)CO)C(=O)c2cc(NS(=O)(=O)c3cccs3)ccc2O[C@@H](C)CCCCO[C@@H]1CN(C)CC1CCCCC1,inactive
2,C[C@H](CO)N1C[C@H](C)[C@H](CN(C)C(=O)Nc2ccc(F)cc2)Oc2ncc(C#Cc3ccc(C(F)(F)F)cc3)cc2C1=O,inactive
3,COC(=O)c1sccc1NC(=O)Cn1cnc2c1c(=O)n(C)c(=O)n2C,inactive
4,CN1CCN(C(=O)C[C@@H]2CC[C@H]3[C@@H](COC[C@H](O)CN3C(=O)C3CCOCC3)O2)CC1,inactive
5,Cc1ccc(S(=O)(=O)Nc2ccc3c(c2)C(=O)N([C@H](C)CO)C[C@H](C)[C@@H](CN(C)S(=O)(=O)c2ccc(Cl)cc2)OCCCC[C@H](C)O3)cc1,active
6,C[C@H]1CN([C@@H](C)CO)C(=O)c2cc(-c3ccc(C#N)cc3)cnc2O[C@@H]1CN(C)C(=O)Nc1ccc(C(F)(F)F)cc1,inactive
7,COCCOC(=O)N1C(=O)[C@@]2(c3cc(C#CCCO)ccc31)[C@H](c1ccc(O)cc1)N1[C@H](c3ccccc3)[C@H](c3ccccc3)OC(=O)[C@H]1[C@@H]2C(=O)N1CCc2cc(OC)c(OC)cc2C1,inactive
8,COCCOC(=O)N1C(=O)[C@@]2(c3ccccc31)[C@H](C(=O)N1CCc3cc(OC)c(OC)cc3C1)[C@H]1C(=O)O[C@H](c3ccccc3)[C@H](c3ccccc3)N1[C@@H]2c1ccc(O)cc1,inactive
9,COc1ccc(NC(=O)N(C)C[C@H]2OCCCC[C@@H](C)Oc3ccc(NC(=O)Cc4ccccc4)cc3C(=O)N([C@@H](C)CO)C[C@H]2C)cc1,inactive
10,C[C@H](CO)N1C[C@H](C)[C@H](CN(C)C(=O)Cc2ccccn2)Oc2cc(-c3ccc(C(=O)N(C)C)cc3)ccc2S1(=O)=O,inactive
11,COc1ccc(NC(=O)N(C)C[C@H]2OCCCC[C@@H](C)Oc3ccc(NC(=O)c4ccncc4)cc3C(=O)N([C@@H](C)CO)C[C@H]2C)cc1,inactive
12,C[C@@H]1CN([C@@H](C)CO)C(=O)c2ccccc2-c2ccccc2CO[C@@H]1CN(C)C(=O)Nc1ccccc1C(F)(F)F,active
13,O=C(Nc1ccc2c(c1)[C@@H]1C[C@@H](CC(=O)N3CCc4ccccc4C3)O[C@@H](CO)[C@@H]1O2)C1CCOCC1,inactive
14,O=C(C[C@@H]1CC[C@H]2[C@@H](COC[C@H](O)CN2C(=O)Nc2ccc(Cl)cc2)O1)NCCc1ccncc1,inactive
15,Cn1c(=O)cc(N2CCC[C@@H](N)C2)n(Cc2ccccc2C#N)c1=O,inactive
16,O=C(NO)c1cccc(C(=O)N/N=C/[C@H](O)[C@@H](O)[C@H](O)[C@H](O)CO[C@H]2O[C@H](CO)[C@H](O)[C@H](O)[C@H]2O)c1,inactive
17,COc1cc(O)c2c(=O)c(OC)c(-c3ccc(OC)c(OC)c3)oc2c1,inactive
18,CNc1ncnc2c1ncn2[C@@H]1O[C@H](CO)[C@@H](O)[C@H]1O,inactive
19,COc1ccc2c3c(n(c2c1)C)[C@H](CO)N(C[C@]13CN(C1)C(=O)Nc1cccc(c1)F)C(=O)CN1CCOCC1,inactive
20,C[C@@H]1CN([C@H](C)CO)C(=O)Cc2cc(NC(=O)CCC(F)(F)F)ccc2O[C@@H]1CN(C)Cc1ccc(C(F)(F)F)cc1,inactive

row,SMILES,cytotoxicity call
1,C[C@H](O)C#Cc1ccc2c(c1)O[C@@H](CN(C)C)[C@H](C)CN([C@@H](C)CO)S2(=O)=O,inactive
2,COc1ccc(S(=O)(=O)N(C)C[C@@H]2Oc3cc(Br)ccc3S(=O)(=O)N([C@H](C)CO)C[C@@H]2C)cc1,inactive
3,C[C@@H]1CN([C@H](C)CO)C(=O)Cc2cc(NC(=O)c3ccncc3)ccc2O[C@H]1CN(C)Cc1ccc(Oc2ccccc2)cc1,inactive
4,C[C@H]1CN([C@@H](C)CO)C(=O)c2ccccc2-c2ccccc2CO[C@H]1CN(C)C(=O)Nc1ccc(-c2ccccc2)cc1,inactive
5,COc1ccc(NC(=O)N(C)C[C@@H]2OCCCC[C@@H](C)Oc3ccc(NC(=O)C4CCCCC4)cc3C(=O)N([C@@H](C)CO)C[C@@H]2C)cc1,inactive
6,C[C@H]1CCCCO[C@@H](CN(C)C(=O)Nc2ccc(C(F)(F)F)cc2)[C@@H](C)CN([C@@H](C)CO)C(=O)c2cc(NS(=O)(=O)c3ccc(Cl)cc3)ccc2O1,inactive
7,C[C@@H]1CCCCO[C@H](CN(C)S(=O)(=O)c2cccs2)[C@@H](C)CN([C@H](C)CO)C(=O)c2cc(NS(=O)(=O)c3ccc(Cl)cc3)ccc2O1,inactive
8,CNC[C@@H]1Oc2ccc(NC(=O)Cn3cnnn3)cc2C(=O)N([C@H](C)CO)C[C@@H]1C,inactive
9,COc1ccccc1C(=O)Nc1ccc2c(c1)C(=O)N(C)[C@@H]1CC[C@H](CC(=O)NCCc3ccncc3)O[C@@H]1CO2,inactive
10,C[C@@H]1CCCCO[C@H](CN(C)S(=O)(=O)c2cn(C)cn2)[C@@H](C)CN([C@@H](C)CO)C(=O)c2cc(NS(=O)(=O)c3cn(C)cn3)ccc2O1,inactive
11,Cc1ccc(C(=O)N(CCCN)[C@@H](c2oc3cc(Cl)ccc3c(=O)c2Cc2ccccc2)C(C)C)cc1,active
12,C[C@@H](N)c1ccc(C(=O)Nc2ccnc3[nH]ccc23)cc1,active
13,O=C(C[C@@H]1CC[C@H]2[C@@H](COC[C@H](O)CN2S(=O)(=O)c2cccc(F)c2)O1)NCc1ccc(Cl)c(Cl)c1,inactive
14,C[C@@H]1CCCCO[C@@H](CN(C)C(=O)Nc2ccc(C(F)(F)F)cc2)[C@@H](C)CN([C@H](C)CO)C(=O)c2cc(NC(=O)c3ccncc3)ccc2O1,inactive
15,NC(=O)c1cc(Cl)ccn1,inactive
16,CN1CCN(C2=Nc3ccccc3Oc3ccc(Cl)cc32)CC1.O=C(O)CCC(=O)O,inactive
17,Cc1noc(C)c1NC(=O)Nc1ccc2c(c1)C(=O)N([C@H](C)CO)C[C@H](C)[C@H](CN(C)S(=O)(=O)c1ccccc1)OCCCC[C@H](C)O2,inactive
18,C=CCC[C@H](Cc1ccc(F)cc1)C(=O)O[C@H](CNC(=O)[C@H](CC=C)CC(=O)N(CCO)Cc1ccccc1)c1ccccc1,inactive
19,Cl.N=C(N)NCCCC(N)C(=O)O (stereo not given),inactive
20,COc1ccc2c(C)cc(=O)oc2c1,inactive
